This is a sample that favours compounds with a hit; in the whole collection about 1.8% have one here.
HDAC3 inh – HDAC3 deacetylase inhibitors, primary screen, biochemical, fluorescence, cell-free homogeneous | Histone deacetylase 3 (Homo sapiens), O15379 | 0.15% of 320,000 active | recombinant HDAC3, fluorogenic peptide/trypsin coupled | AID 2718, 2010 | inhibition, % at 8.3 µM; in the data active = inhibition above about 26%, passing the limit was not always enough; inconclusive = no clear call, values can overlap the other calls
Target sequence (O15379 whole entry, looked up): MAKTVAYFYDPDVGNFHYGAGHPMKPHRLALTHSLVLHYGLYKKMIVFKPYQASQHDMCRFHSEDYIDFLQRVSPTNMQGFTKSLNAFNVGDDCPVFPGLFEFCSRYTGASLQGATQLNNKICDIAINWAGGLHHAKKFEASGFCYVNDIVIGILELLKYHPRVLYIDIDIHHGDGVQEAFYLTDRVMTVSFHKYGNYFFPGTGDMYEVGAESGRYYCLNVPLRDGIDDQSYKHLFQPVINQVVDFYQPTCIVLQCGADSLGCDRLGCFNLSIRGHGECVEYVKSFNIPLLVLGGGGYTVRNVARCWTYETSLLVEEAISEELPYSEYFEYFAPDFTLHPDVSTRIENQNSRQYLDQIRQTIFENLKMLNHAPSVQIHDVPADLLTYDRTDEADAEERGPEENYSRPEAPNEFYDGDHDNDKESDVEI
H9c2 protect – cardioprotection against H2O2-induced cell death, primary screen, uHTS, H9c2 cells, ATPLite luminescence | H9c2 cardiomyocytes, H2O2 injury protection, 2 h | protection from H2O2 cell death, % at 20 µM | 0.63% of 360,000 active;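 active = compounds giving at least 50% protection of heart cells from peroxide-induced death in the single-dose screen, raw or plate-pattern-corrected value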;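 also: 0% = DMSO wells with peroxide and 100% = DMSO wells without peroxide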
Neddylation inh – inhibitors of cullin neddylation, primary screen, biochemical, TR-FRET, uHTS, NAE and Ubc12; NEDD8-conjugating enzyme Ubc12 (Homo sapiens) + NEDD8-activating enzyme E1 regulatory …; 0.58% of 360,000 active; inhibition, % at 25 µM; AID 651699, 2012; in the data active = inhibition above about 36%
GRK2 aptamer HTS – compounds blocking aptamer binding on GRK2 – biochemical, human GRK2, bead flow cytometry, HTS, primary screen; 0.59% of 330,000 active; FAM-aptamer displacement from GRK2; Beta-adrenergic receptor kinase 1 (Homo sapiens), P25098; inhibition of aptamer binding, % at 10 µM;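 active = inhibition of aptamer binding above 40%, roughly 3 SD of noise, on plates passing a quality check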;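 also: median bead fluorescence of bound FAM aptamer so fluorescent compounds give negative values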
Neddyl conf – blockade of NEDD8 conjugation to cullin – biochemical, TR-FRET, single concentration, confirmation; shares compounds with Neddylation inh; TR-FRET cullin neddylation biochemical assay; calls only at 25 µM; 13% of 1,800 active; in the data active = inhibition above about 40%;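 also: neddylation substrate is the cullin 1 ring ligase complex with SKP2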
* marks the source's active call; other numbers are inactive results; i = inactive; ? = inconclusive; · = not tested or not shown; + = active, no number.

SMILES	HDAC3 inh	H9c2 protect	Neddylation inh	GRK2 aptamer HTS	Neddyl conf
Fc1cc2[nH]c(=S)[nH]c2cc1Cl	7	-2	38*	3	i
Cc1ccc(OCC(=O)Nc2sc3c(c2C#N)CC(C)(C)NC3(C)C)cc1	-1	4	-1	0	·
CCN(C(=O)COC(=O)Cc1coc2cc(C)ccc12)c1c(N)n(Cc2ccccc2)c(=O)[nH]c1=O	-5	-2	4	4	·
CCOC(=O)Cn1nc(/C=C/c2ccccc2)ccc1=O	-13	12	43*	0	+
O=C(COc1ccc2c3c(c(=O)oc2c1)CCCC3)NCCCN1CCOCC1	-17	12	41*	3	i
CCSC1=C(C#N)C2(CCCCC2)C2=C(CC(C)(C)CC2=O)N1	8	13	44*	2	i
Cc1ccc(N2C(=O)CSCC2=O)cc1	3	17	-1	0	·
COc1cc2c(cc1NC(=O)/C=C/c1cc(OC)c(OC)c(OC)c1)oc1ccccc12	0	37	46*	0	i
N=c1c(S(=O)(=O)c2ccccc2)cc2c(=O)n3ccccc3nc2n1CCCN1CCOCC1	-32	9	63*	3	i
COc1ccc(-c2cc(C(=O)NNC(=O)c3csc(N4CCOCC4)n3)c3ccccc3n2)cc1	0	52*	42*	0	i
CCN(CC(=O)Nc1ccc(NC(C)=O)cc1)C(=O)C1CCN(C(=O)c2ccccc2C)CC1	·	0	-2	·	·
Nc1nnc(-c2cc3ccccc3oc2=O)s1	-8	-4	47*	0	+
Cc1oc(-c2ccc(Cl)cc2)nc1CN1CCCC(C(=O)NCCCN2CCOCC2)C1 (stereo unspecified)	-1	3	-3	0	·
CCC(=O)N(CCc1ccc(OC)c(OC)c1)Cc1cc2ccc(C)cc2n2nnnc12	-4	2	0	0	·
CCN(CC)CCn1c2c(c(SCC(=O)Nc3cccc(C(C)=O)c3)nc1=O)CCCC2	·	75*	-6	·	·
Cc1nn(-c2ccccc2)c2nc3c(cc12)C(=O)CCC3	3	2	44*	0	i
Cc1ccc(-c2nnc(Nc3ccc(CC(N)=O)cc3)c3ccccc23)cc1	4	5	45*	0	i
COc1cccc(/C=C/C(=O)OCC(=O)c2cc(C)n(CC3CCCO3)c2C)c1OC (stereo unspecified)	3	-18	43*	14	i
O=C(N/N=C/c1ccccc1O)C1(O)c2ccccc2-c2ccccc21	2	48	46*	3	i
O=C(CSc1ccc(-c2cccnc2)nn1)N1CCCc2ccccc21	0	·	·	0	·
Cc1ccc(NC(=S)NC2CCSc3ccccc32)cc1C (stereo unspecified)	10	-15	6	0	·
COc1ccc(OCCCC(=O)OC(C)C(=O)Nc2ccc(S(N)(=O)=O)cc2)cc1 (stereo unspecified)	0	-5	-2	2	·
Clc1ccc(-c2cn3ccccc3n2)cc1	-3	-16	40*	1	i
COc1cc(/C=C/C(=O)OCC(=O)N2CCN(S(=O)(=O)c3ccc(C)cc3C)CC2)ccc1O	0	-1	48*	6	i
CN(C)c1nc(NCc2ccccc2)nc(SCC(=O)Nc2ccc(Cl)c(Cl)c2)n1	13	-12	-14	0	·
SMILES	HDAC3 inh	H9c2 protect	Neddylation inh	GRK2 aptamer HTS	Neddyl conf
N#Cc1c2c(c(NCCOCCO)n3c1nc1ccccc13)CCCC2	-6	-5	49*	1	+
O=c1c2cc(Br)ccc2nc2n1CCCCC2	2	-10	-4	4	·
CC(=O)Oc1ccc2c(c1)C(=O)CCCCCC(=O)O2	·	4	7	·	·
COc1ccc(-c2nn(-c3ccccc3)cc2C2CC(c3cccs3)=NN2C(=O)CCCC(=O)O)cc1 (stereo unspecified)	-2	1	47*	1	i
COC(=O)c1ccc(COc2ccc3ccc(=O)oc3c2)o1	-9	4	40*	0	i
COc1ccc(C(CNC(=O)c2ccco2)N2CCOCC2)cc1 (stereo unspecified)	-7	-1	-27	0	·
Cc1cc(=O)[nH]c(Nc2ccccc2C)n1	2	5	-1	1	·
CCOc1cc(/C=N/NC(=O)c2cc(C)n(-c3ccc(F)cc3)c2C)ccc1O	-5	0	40*	0	i
Cc1ccc(S(=O)(=O)N2C[C@H]3[C@H]4C(=O)N(c5ccccc5)C(=O)[C@H]4CC(=O)[C@H]3[C@@H]2c2cccc3ccccc23)cc1	·	0	-25	·	·
COc1ccc(C2C3=C(CC(C)(C)CC3=O)N(CCN3CCOCC3)C3=C2C(=O)CC(C)(C)C3)cc1	-13	28	·	1	·
Cc1ccccc1NC(=O)NNC(=O)c1ccc2ccccc2c1O	-8	5	42*	0	+
COc1ccc(C2CC(c3ccccc3)=NN2C(=O)COC(=O)c2nc3nc(C)cc(C)n3n2)cc1 (stereo unspecified)	-2	7	-5	0	·
C=CCn1c(=N)c(S(=O)(=O)c2ccc(C)c(C)c2)cc2c(=O)n3ccccc3nc21	-1	-4	47*	0	i
COC(=O)c1ccc(NC(=O)C2CC(=O)OC2c2ccccc2)cc1 (stereo unspecified)	-4	5	-7	0	·
O=C(COC(=O)c1cccc(-n2cnnn2)c1)c1ccc(Br)cc1	2	-2	-81	0	·
CC(OC(=O)CCc1nc2ccccc2c(=O)[nH]1)C(=O)Nc1ccc2c(c1)OCO2 (stereo unspecified)	8	50*	7	0	·
COC(=O)c1sccc1NC(=O)/C=C/c1c(Cl)cccc1Cl	3	6	·	0	·
CN(C)CCN(Cc1cc2cc3c(cc2[nH]c1=O)OCO3)C(=S)NCC1CCCO1 (stereo unspecified)	-18	6	41*	0	i
Cc1c(C(=O)N/N=C/c2ccc(O)c(Br)c2)sc(N)c1C#N	1	70*	42*	2	·
Cc1oc2c(c(C)cc3oc(=O)c(CC(=O)NCCCO)c(C)c32)c1C	3	3	37	2	·
COc1ccc(C2=NS(=O)(=O)N(C)C(C(=O)N3CCN(C)CC3)=C2)cc1	·	4	-8	0	·
CCCCC1=CC2=CC(=O)C(C)(OC(=O)CC)C(=O)C2=CN1CCc1ccccn1 (stereo unspecified)	-4	-3	38*	3	i
O=C(N/N=C/c1cccnc1)c1ccc(O)cc1	-2	-4	-14	0	·

Screening results (PubChem)
